# Tests used:
# Conditions in all cases: concentration: 1 μM, replicates: in singlicate; n = 1
# BMPR1A = system: BMPR1A
# BMPR1B = system: BMPR1B
# BMPR2 = system: BMPR2
# BMX = system: BMX
# BRAF = system: BRAF
# BRK = system: T1, BRK
# T1 construct: gene PTK6
# BRSK1 = system: BRSK1
# BRSK2 = system: BRSK2
# BTK = system: BTK
# BUB1 = system: BUB1
# CAMK1B = system: CAMK1B
# CAMK1D = system: CAMK1D
# CAMK1G = system: CAMK1G
# CAMK1 = system: CAMK1
# CAMK2A = system: CAMK2A
# CAMK2B = system: CAMK2B
# CAMK2D = system: CAMK2D
# CAMK2G = system: CAMK2G
# CAMK4 = system: CAMK4
# CAMKK1 = system: CAMKK1
# 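Also: KINOMEscan kinase panel screen.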
Structure (SMILES),%Inh (BMPR1A),%Inh (BMPR1B),%Inh (BMPR2),%Inh (BMX),%Inh (BRAF),%Inh (BRK),%Inh (BRSK1),%Inh (BRSK2),%Inh (BTK),%Inh (BUB1),%Inh (CAMK1B),%Inh (CAMK1D),%Inh (CAMK1G),%Inh (CAMK1),%Inh (CAMK2A),%Inh (CAMK2B),%Inh (CAMK2D),%Inh (CAMK2G),%Inh (CAMK4),%Inh (CAMKK1)
Cl.c1ccc(-c2n[nH]cc2-c2ccnc(-c3ccc(CN4CCOCC4)cc3)c2)nc1 [GW776245],0%,52%,0%,13%,16%,0%,0%,21%,0%,0%,0%,27%,0%,22%,2%,5%,11%,13%,0%,26%
Cc1cccc(-c2nc(Nc3ccncc3)c3ccccc3n2)n1 [GW855857],0%,29%,0%,6%,0%,13%,0%,11%,0%,0%,0%,3%,0%,0%,6%,0%,7%,0%,47%,24%
O=S(=O)(c1ccc(-c2ccnc3[nH]ccc23)cc1)N1CCCC1 [GSK846226],0%,0%,24%,10%,0%,0%,0%,0%,0%,0%,30%,31%,33%,39%,47%,12%,44%,34%,0%,2%
Cc1cc(N2Cc3ccccc3C2)nc(Nc2ccc(S(=O)(=O)N3CCOCC3)cc2)n1.Cl [GSK1669917],0%,0%,0%,11%,0%,38%,0%,0%,0%,21%,4%,9%,0%,5%,0%,0%,2%,20%,0%,0%
O=C(Nc1n[nH]c2cc(-c3cccc(F)c3F)ccc12)C1CC1 [SB-733894],31%,31%,52%,0%,0%,0%,54%,58%,0%,0%,0%,12%,100%,26%,19%,13%,1%,7%,0%,8%
CN(C)CCN(C)C(=O)c1cc(-c2ccncc2)c(-c2ccc(Cl)c(O)c2)o1.Cl.Cl [SB-710397],0%,0%,31%,0%,94.5%,29%,2%,0%,10%,95.2%,6%,13%,0%,10%,0%,0%,0%,1%,0%,0%
O=c1cc(N2CCOCC2)nc2n(Cc3cccc(Cl)c3Cl)ccn12 [GSK2286295],0%,0%,0%,25%,0%,8%,13%,0%,0%,0%,8%,18%,0%,14%,0%,0%,5%,9%,0%,14%
Cl.NC(=O)c1cccc(Nc2nccc(Nc3ccc(Oc4cccc(Cl)c4)c(Cl)c3)n2)c1 [GW659008],0%,0%,3%,14%,0%,69%,0%,0%,0%,36%,0%,17%,9%,25%,0%,0%,5%,16%,0%,0%
